An excerpt weighted towards active compounds, which were near 2.3% of everything screened.
DENV2 CPE rescue: inhibitors of DENV2 cytopathic effect, primary screen, cell-based, plate reader, single concentration | DENV2-infected cells, cytopathic effect rescue | CPE inhibition, % at 9.99 µM | hit rate 1.7% among 350,000 | AID 651640, 2012; in the data active = CPE inhibition above about 20%, passing the limit was not always enough; inconclusive = no clear call, values can overlap the other calls; tested in BHK-21 cells;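 also: 0% = median of neutral control wells and 100% = median of positive control wells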
PDI turbidity: inhibitors of human PDI, primary screen, biochemical, turbidity, single point, plate reader; hit rate 0.052% among 350,000; inhibition, % at 10 µM; PDI insulin aggregation turbidity, A650, 90 min;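 active = mean inhibition across replicates of 30% or more, whatever share of single replicates reach that level; inconclusive = mean inhibition below 30% while every single replicate reaches 30%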
ERp5 inh: inhibitors of ERp5-driven insulin aggregation, primary screen, biochemical, turbidity, absorbance 650 nm, single point | Protein disulfide-isomerase A6 (Homo sapiens), Q15084 | 90 min | inhibition, % at 9.99 µM | hit rate 0.05% among 350,000;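 active = mean replicate inhibition above about 25%, with every replicate also reaching it, limit read from the data, passing the limit was not always enough; inconclusive = only one of those two criteria met; inactive = neither criterion met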
Target sequence (Q15084 whole entry, looked up): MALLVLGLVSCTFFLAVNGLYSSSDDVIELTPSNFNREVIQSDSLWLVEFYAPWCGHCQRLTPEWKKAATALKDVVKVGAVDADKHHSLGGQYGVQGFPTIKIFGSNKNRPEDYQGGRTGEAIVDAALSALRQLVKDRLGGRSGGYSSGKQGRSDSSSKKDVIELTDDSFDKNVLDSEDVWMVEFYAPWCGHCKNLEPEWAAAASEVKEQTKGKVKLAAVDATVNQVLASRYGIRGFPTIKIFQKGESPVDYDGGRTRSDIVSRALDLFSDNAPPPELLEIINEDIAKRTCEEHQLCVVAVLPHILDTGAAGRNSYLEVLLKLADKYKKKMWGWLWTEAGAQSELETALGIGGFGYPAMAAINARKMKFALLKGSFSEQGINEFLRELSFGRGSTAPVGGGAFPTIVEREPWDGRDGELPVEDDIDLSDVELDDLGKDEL
Rtt109 Vps75: inhibitors of C. albicans Rtt109/Vps75 HAT, primary screen, biochemical, ThioGlo CoA-SH fluorescence, plate reader. hit rate 0.16% among 330,000. Histone acetyltransferase RTT109 (Candida albicans (strain SC5314 / ATCC MYA-2876)), …. inhibition, % at 34.9 µM. purified Rtt109/Vps75, 4 h;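 active = inhibition of at least 50% in every replicate; inconclusive = best replicate reaches 50% inhibition but some replicates fall short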
SIRT5 block: SIRT5 desuccinylase inhibitors, primary screen, biochemical, fluorescence imaging, single point, set 5. NAD-dependent protein deacylase sirtuin-5, mitochondrial (Homo sapiens), Q9NXA8. Purified SirT5, succinyl-peptide AMC, trypsin-coupled fluorescence. inhibition, % at 15 µM. hit rate 1.1% among 330,000. AID 652115, 2013; in the data active = inhibition above about 15%; inconclusive = no clear call, values can overlap the other calls
Active calls of the source: *; ? = inconclusive; . = no result shown; ! = not confirmed by another sample.

SMILES | DENV2 CPE rescue | PDI turbidity | ERp5 inh | Rtt109 Vps75 | SIRT5 block
C[C@@H]1CN([C@@H](C)CO)C(=O)c2cc(/C=C/c3ccccc3)cnc2O[C@@H]1CN(C)Cc1cncnc1 | -11.7 | . | -9.4 | . | -11.6
C[C@@H]1CN([C@@H](C)CO)C(=O)c2cc(C#Cc3ccccc3F)cnc2O[C@@H]1CN(C)C(=O)C1CCC1 | 15.0 | . | 4.7 | . | 0.2
C[C@@H]1O[C@@H](Oc2c(-c3ccc(O)c(O)c3)oc3cc(O)cc(O)c3c2=O)[C@H](O)[C@H](O)[C@H]1O | 0.6 | 73.0* | 1.8 | 15.9 | 2.3
O=C(NCC[C@H]1CC[C@@H](NC(=O)Nc2cc(F)ccc2F)[C@H](CO)O1)Nc1ccc(F)cc1 | 11.7 | . | 0.7 | . | 32.7*
Cc1cccc(NC(=O)Nc2ccc3c(c2)C(=O)N(C)[C@@H]2CC[C@H](CC(=O)NCc4ccccc4Cl)O[C@@H]2CO3)c1 | -1.5 | . | 2.1 | . | 0.9
O=C(O)c1cc(Cl)ccc1-c1ccc(/C=C/c2cc(C(F)(F)F)[nH]c(=O)n2)o1 | -2.6 | 1.7 | -4.3 | -373.0 | 19.7*
O=C(NC[C@@H]1CC[C@@H]2[C@@H](CN2Cc2ccccc2F)O1)C1CC1 | 8.2 | . | -3.8 | . | -1.9
C[C@H]1CCCCO[C@@H](CN(C)C(=O)C2CCCCC2)[C@@H](C)CN([C@@H](C)CO)C(=O)c2cc(NC(=O)Nc3ccc(F)cc3)ccc2O1 | -0.7 | . | 3.7 | . | 1.7
C[C@@H]1CN([C@@H](C)CO)C(=O)Cc2cc(NS(=O)(=O)c3ccccc3)ccc2O[C@H]1CN(C)C(=O)Nc1ccc(F)cc1 | 36.3* | . | -1.7 | . | 1.9
CCCNC(=O)Nc1ccc2c(c1)C(=O)N(C)C[C@H](OC)[C@H](C)CN(Cc1cncnc1)[C@H](C)CO2 | 53.3* | . | -1.9 | . | -1.7
O=C(Cc1ccccc1)N1CC2(C1)[C@@H](c1ccccc1)[C@H](CO)N2S(=O)(=O)Cc1ccccc1 | 42.8* | . | 0.3 | . | .
CC(=NO)C1CCC2C3CCC4=CC(=NO)CCC4(C)C3C(=O)CC12C (configuration not stated) | -5.3 | 37.4* | -3.9 | -15.1 | .
COc1ccc(S(=O)(=O)N(C)C[C@@H]2OCCCC[C@H](C)Oc3ccc(NS(=O)(=O)c4ccc(C)cc4)cc3C(=O)N([C@@H](C)CO)C[C@@H]2C)cc1 | 14.6 | . | -2.2 | . | 20.2*
C[C@@H]1CCCCO[C@@H](CN(C)C(=O)C2CCCCC2)[C@H](C)CN([C@@H](C)CO)C(=O)c2cc(NS(=O)(=O)c3ccc(Cl)cc3)ccc2O1 | 1.6 | . | -0.1 | . | -1.1
O=C(CN1C(=O)C(=O)N(Cc2ccccc2)C1=O)Nc1cc(Cl)cc(Cl)c1 | . | 14.3 | 8.8 | 19.4 | -7.0
COc1ccc(-c2ccc([C@H]3[C@H]4CN(C(=O)C5CCC5)CC(=O)N4[C@H]3CO)cc2)cc1 | -10.8 | . | -3.8 | . | -2.0
O=C(OCc1ccccc1)N1CCC2CC1c1ccc(N3CCNCC3)cc12 (configuration not stated) | 75.4* | -3.3 | 1.2 | . | -2.1
O=C(CNC(=O)c1ccccc1F)NCCN1C(=O)S/C(=C\c2ccccc2Cl)C1=O | 81.0* | 2.1 | -1.7 | 0.7 | -1.4
C[C@@H](NC(=O)C[C@H]1CC[C@H](NC(=O)C2CCC2)[C@@H](CO)O1)c1ccccc1 | 17.6 | . | 11.1 | . | -0.8
c1cc2cc(-c3c(-c4ccc5c(c4)OCO5)noc3-c3ccsc3)ccc2[nH]1 | 120.0* | 12.1 | -1.5 | -1.1 | -1.7
CCCNC(=O)N1CC2(CCN(Cc3cccc(F)c3)CC2)c2c([nH]c3cc(OC)ccc23)[C@H]1CO | 11.3 | . | 6.3 | . | 0.6
CCCNC(=O)Nc1ccc2c(c1)OC[C@H](C)N(Cc1ccc(-c3ccccn3)cc1)C[C@@H](C)[C@H](OC)CN(C)C2=O | 25.5* | . | -4.1 | . | .
COc1cc(C=C2C(=O)C=CC2=O)ccc1O | -1.8 | . | -2.0 | . | 28.0*
CN1CCN(C(=O)C[C@H]2CC[C@@H]3[C@H](COc4ccc(NC(=O)C5CCC5)cc4C(=O)N3C)O2)CC1 | 12.0 | . | -3.5 | . | 1.8
O=C(CN1C(=O)/C(=C/c2ccco2)SC1=S)Nc1ccc(O)c(C(=O)O)c1 | -2.2 | -3.7 | 5.7 | 1.1 | 53.0*
SMILES | DENV2 CPE rescue | PDI turbidity | ERp5 inh | Rtt109 Vps75 | SIRT5 block
CCCC#Cc1ccc2c(c1)O[C@H](CN(C)C(=O)COC)[C@@H](C)CN([C@@H](C)CO)S2(=O)=O | -8.6 | . | 4.9 | . | -0.4
O=C(CN1CCOCC1)N[C@@H]1CC[C@H](CCNC(=O)Nc2cc(F)ccc2F)O[C@@H]1CO | 0.8 | . | 0.5 | . | 16.1*
CC(C)NC(=O)N(C)C[C@@H]1OCCCC[C@@H](C)Oc2ccc(NS(=O)(=O)c3ccc(Cl)cc3)cc2C(=O)N([C@@H](C)CO)C[C@H]1C | 6.6 | . | 0.8 | . | -4.8
C[C@@H]1CN([C@H](C)CO)C(=O)c2cccc(NS(C)(=O)=O)c2O[C@H]1CN(C)CC1CCCCC1 | -7.9 | . | 2.6 | . | 2.5
C[C@@H]1CN([C@@H](C)CO)C(=O)Cc2cc(NC(=O)NC3CCCCC3)ccc2O[C@@H]1CN(C)Cc1ccc(Cl)c(Cl)c1 | 58.9* | . | -5.1 | . | -3.4
C[C@H]1CN([C@@H](C)CO)C(=O)c2cccc(NC(=O)c3ccncc3)c2O[C@H]1CN(C)Cc1ccc(C(=O)Nc2ccccc2N)cc1 | 43.8* | . | 2.7 | . | .
O=C(O)c1c2c(nc3ccccc13)/C(=C/c1ccccc1[N+](=O)[O-])CCC2 | -0.9 | -0.1 | 3.3 | 2.0 | -2.8
C[C@H]1CCCCO[C@H](CN(C)C(=O)Nc2ccc3c(c2)OCO3)[C@@H](C)CN([C@@H](C)CO)C(=O)c2cc(NC(=O)Nc3ccc(F)cc3)ccc2O1 | 13.7 | . | 2.4 | . | 1.1
Cc1ccc(S(=O)(=O)Nc2ccc3c(c2)CC(=O)N([C@@H](C)CO)C[C@@H](C)[C@@H](CN(C)C(=O)Nc2ccccc2)O3)cc1 | 38.8* | . | -2.7 | . | 0.6
O=C(NCc1ccncc1)[C@@H]1[C@@H](CO)[C@@H]2Cn3c(ccc(-c4cccnc4)c3=O)[C@@H]2N1C(=O)C1CC1 | -5.4 | . | -0.8 | . | -18.6
COCCCNC(=O)C[C@H]1C[C@H](C(=O)N(C(C)C)C(C)C)[C@@]2(C)c3[nH]c4cc(CCC(=O)N(C)C)ccc4c3CCN2C1=O | 36.8* | -10.2 | -4.2 | 1.1 | -4.0
COc1cccc(S(=O)(=O)N(C)C[C@H]2Oc3cc(C4=CCCC4)ccc3S(=O)(=O)N([C@H](C)CO)C[C@H]2C)c1 | -4.8 | . | -2.0 | . | 21.3*
CO[C@@H]1CN(C)C(=O)c2cc(NC(=O)C3CCC3)ccc2OC[C@@H](C)N(Cc2ccncc2)C[C@@H]1C | 41.2* | . | 7.4 | . | -8.0
C[C@H](CO)N1C[C@H](C)[C@@H](CN(C)CC2CCCCC2)Oc2ccc(NC(=O)Cn3cnnn3)cc2C1=O | ? | -3.9 | 13.9 | 10.0 | 15.3*!
CCNC(=O)C[C@@H]1CC[C@@H]2[C@@H](COc3ccc(NC(=O)c4ccc(C(F)(F)F)cc4)cc3C(=O)N2C)O1 | 7.2 | . | 6.9 | . | -5.3

Screens from PubChem BioAssay.
